Source: PubChem BioAssay (NCATS)
Several values for one entry are separate records, joined by “and”; a condition that tells them apart may be missing. Identical values can stand only once. Records with an inconclusive call do not appear. A call without a number means that no potency is given here. Activity calls are given as the source filed them. Unless noted, calls follow the shape of the dose curve; as a rule, active = well fitted curve in the direction sought with a large enough effect; inconclusive = small, poorly fitted or top-dose-only effect, or another doubt; inactive = no such curve, though single readings can be large; an effect the other way counts as inactive or inconclusive.

Legend:
[1] = target: Thyrotropin-releasing hormone receptor (Homo sapiens) (UniProt P34981); experiment: qHTS for Small Molecule Agonists and Allosteric Enhancers of Human TRH Receptor: Validation Screen for Agonists (AID 493127;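 active = calcium activation more than 3 SD above the typical response in the agonist read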;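 also: intracellular calcium rise by fluo-8 fluorescence before TRH EC20 addition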); conditions: TRH receptor agonist cell assay; at 2 µM; stronger effect = higher value
Procedure, shortened: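 Gq-coupled calcium mobilization in TRHR cells after compound addition, monitored kinetically with fluo-8 dye on an FDSS reader.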

[2] = qHTS for Inhibitors of Cell Surface uPA Generation: Validation Assay (AID 493164); conditions: mouse cells, plasminogen activation; series mostly up to 38.3 µM;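 also: RAW 264.7 macrophage cells exposed to compound for 18 h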
Procedure, shortened: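 RAW 264.7, 4000 cells/well, o/n plating; cpd 7-pt 1:5 dilution 2.45 nM–38.3 uM final; 18 h, 37 C/5% CO2; ATP-Lite, 5 s luminescence exposure.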

[3] = target: Galactokinase (Homo sapiens) (UniProt P51570); experiment: qHTS Validation Assay for Inhibitors of Human Galactokinase (GALK) (AID 493189); conditions: purified human GALK enzyme activity, qHTS 7-point titration; series mostly up to 57.5 µM
Procedure, shortened: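 GALK (5 nM) with 35 uM ATP and 100 uM galactose in HEPES pH8.0, MgCl2, NaCl, DTT, BSA; 1 h at room temperature. Residual ATP read by Kinase-Glo Plus luminescence after 10 min.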

[4] = target: Peptidyl-prolyl cis-trans isomerase NIMA-interacting 1 (Homo sapiens) (UniProt Q13526); experiment: qHTS Validation Assay to Find Inhibitors of Pin1 (AID 504536; active = well fitted inhibition curve with a large enough effect in the polarisation, with a control signal flat, not every such curve was filed as active; the % refers to the polarisation); conditions: Pin1 fluorescence polarization peptide binding assay; series mostly up to 57.5 µM
Procedure, shortened: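 Fluorescence polarization competition: compounds (titration) displace HiFluor-488-labeled Pin1-1b peptide from Pin1 (0.3 uM final) in pH 7.5 HEPES buffer with DTT, 10 min at room temperature; %Activity normalized to no-enzyme wells, curves fitted.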

[5] = Inducers of the Endoplasmic Reticulum Stress Response (ERSR) in human glioma: Validation (AID 504836); conditions: human glioma cells, ER stress response reporter; series mostly up to 38.3 µM
Procedure, shortened: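 ERSR induction read as luciferase luminescence (Bright-Glo, 10 min at room temperature) in stably transfected human U87-MG glioma cells exposed to compounds for 16 h, using GRP78 as sensor.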

[6] = qHTS for Inhibitors of ATXN expression: Validation (AID 588378); conditions: cell-based ATXN2 expression reporter assay, luminescence; series mostly up to 57.1 µM; also: nearly all actives have a fitted effect of over 75% in size; also: potency is read from the fitted curve at half-maximal effect
Procedure, shortened: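 Luminescence from an ATXN2-FFLuc reporter in HEK293 cells served as read-out after 24 h compound treatment at 37 degrees C; CellTiter-Fluor fluorescence was recorded first to assess viability.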

[7] = Nrf2 qHTS screen for inhibitors: Validation (AID 493153; active = well fitted inhibition curve with a large enough effect in the main read-out, with a control signal flat, not every such curve was filed as active); conditions: A549 ARE-Fluc reporter, 18-24 h; Potency: luciferase luminescence; viability change: measured here: cytotoxicity max response; luciferase luminescence, at 46.1 µM (top of the series)
Procedure, shortened: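 Dose-response validation uses reporter A549 cells with firefly luciferase under an antioxidant response element. Compounds stay on cells 18-24 h at 37°C, and luminescence indicates Nrf2-driven transcription.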

[8] = Validation screen for small molecules that induce DNA re-replication in SW480 colon adenocarcinoma cells (AID 504364); conditions: DNA re-replication phenotype (high-content imaging); series mostly up to 46.1 µM; also: potency is read from the fitted curve at half-maximal effect
Procedure, shortened: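 Cells are treated 48 hr with test compound, stained 40 min with Hoechst at 37 C, and scanned for nuclear fluorescence; compounds inducing re-replication increase nuclei with elevated intensity.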

[9] = target: phosphoglycerate mutase (Leishmania major) (UniProt Q4Q090); experiment: qHTS Validation Assay to Find Inhibitors of Phosphoglycerate Mutase (AID 504548); conditions: biochemical enzyme activity; Potency: inhibition qHTS; series mostly up to 57.5 µM
Procedure, shortened: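 Lm PGAM 1.25nM final; 100 mM TEA pH 7.6, 5 mM MgCl2, 0.01% Tween-20; 45 min RT; Kinase-GloPlus, 10 min; end-point luminescence. Enzyme-free wells as negative controls.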

[10] = target: Ubiquitin carboxyl-terminal hydrolase 1 (Homo sapiens) (UniProt O94782); experiment: Inhibitors of USP1/UAF1: Pilot qHTS (AID 504865); conditions: purified USP1/UAF1, Ub-rhodamine cleavage fluorescence; series mostly up to 114 µM; also: nearly all actives have a fitted effect of over 35% in size; also: potency is read from the fitted curve at half-maximal effect
Procedure, shortened: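 USP1/UAF1 complex (1nM) preincubated with compound 15 min at room temperature, then Ub-Rho substrate (150nM final) added. Fluorescence read kinetically at 480/540 nm, 6 reads every 60 seconds. Buffer: 50mM HEPES pH 7.8, 0.5mM EDTA, 0.1 mg/ml BSA, 1mM TCEP, 0.01% Tween-20.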

[11] = qHTS for Inhibitors of ATXN expression: Validation of Cytotoxic Assay (AID 588349); conditions: cytotoxicity counter-screen for ATXN expression inhibitors, cell viability; series mostly up to 57.1 µM;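 also: cells exposed to compound for 72 hr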
Procedure, shortened: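 HEK293, compound dose series, 72 hr / 37 degrees C; viability via CellTiter Glo (intracellular ATP).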

[12] = target: Phosphoglycerate kinase, glycosomal (Trypanosoma brucei brucei) (UniProt P07378); experiment: qHTS Validation Assay to Find Inhibitors of Phosphoglycerate Kinase (AID 504547); conditions: enzymatic PGK inhibition, coupled luminescence read-out; series mostly up to 57.5 µM
Procedure, shortened: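 Inhibition of the enzyme is judged by a Kinase-Glo Plus luminescent signal following a one-hour incubation at room temperature. Because 1,3-BPG is unstable, it is made in situ by GAPDH at 100nM final; no-PGK wells define the baseline.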

[13] = target: DNA dC->dU-editing enzyme APOBEC-3G (Homo sapiens) (UniProt Q9HC16); experiment: qHTS for inhibitors of Vif-A3G interactions: Validation (AID 588379); conditions: Vif-A3G protein interaction assay; series mostly up to 46.1 µM
Procedure, shortened: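 HeLa cells stably expressing Vif and A3G-eYFP, 700 cells/well, incubated overnight at 37 deg C, then exposed to compound overnight at 37 deg C. Inhibition of Vif-mediated degradation read as increased yellow fluorescence (Ex 488/Em 500-530) by laser-scanning cytometry.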

Chain of Thyrotropin-releasing hormone receptor (Homo sapiens) (P34981 whole entry, looked up): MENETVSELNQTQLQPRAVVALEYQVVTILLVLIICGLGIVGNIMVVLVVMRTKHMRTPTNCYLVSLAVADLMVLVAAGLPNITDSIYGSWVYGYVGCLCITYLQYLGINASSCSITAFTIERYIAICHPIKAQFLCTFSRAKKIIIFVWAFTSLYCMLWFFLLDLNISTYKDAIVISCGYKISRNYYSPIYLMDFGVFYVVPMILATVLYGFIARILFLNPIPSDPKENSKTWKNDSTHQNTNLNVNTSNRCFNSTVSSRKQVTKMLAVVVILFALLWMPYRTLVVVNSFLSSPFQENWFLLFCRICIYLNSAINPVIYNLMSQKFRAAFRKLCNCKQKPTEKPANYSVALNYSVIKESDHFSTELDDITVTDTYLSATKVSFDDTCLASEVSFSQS
Chain of Peptidyl-prolyl cis-trans isomerase NIMA-interacting 1 (Homo sapiens) (Q13526 whole entry, looked up): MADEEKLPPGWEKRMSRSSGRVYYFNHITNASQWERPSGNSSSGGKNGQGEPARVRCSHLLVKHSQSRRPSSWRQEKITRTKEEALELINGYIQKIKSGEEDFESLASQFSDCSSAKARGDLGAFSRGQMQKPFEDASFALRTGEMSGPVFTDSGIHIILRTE
Chain of phosphoglycerate mutase (Leishmania major) (Q4Q090 1-553): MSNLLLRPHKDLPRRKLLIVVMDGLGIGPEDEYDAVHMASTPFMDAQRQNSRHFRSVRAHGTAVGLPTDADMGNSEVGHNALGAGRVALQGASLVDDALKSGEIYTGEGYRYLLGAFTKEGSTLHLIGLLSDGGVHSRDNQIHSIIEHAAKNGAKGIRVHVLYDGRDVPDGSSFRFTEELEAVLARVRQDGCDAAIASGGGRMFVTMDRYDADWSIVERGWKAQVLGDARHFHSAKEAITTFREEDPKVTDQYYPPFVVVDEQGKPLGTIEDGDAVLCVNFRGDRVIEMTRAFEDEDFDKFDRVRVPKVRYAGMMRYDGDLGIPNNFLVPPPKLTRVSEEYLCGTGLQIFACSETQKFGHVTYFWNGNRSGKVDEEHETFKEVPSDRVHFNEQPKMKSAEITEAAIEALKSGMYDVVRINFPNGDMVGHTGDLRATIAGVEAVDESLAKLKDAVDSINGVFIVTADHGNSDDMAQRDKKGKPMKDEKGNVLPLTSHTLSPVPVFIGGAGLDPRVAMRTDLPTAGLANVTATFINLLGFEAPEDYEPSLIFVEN
Chain of Ubiquitin carboxyl-terminal hydrolase 1 (Homo sapiens) (O94782 whole entry, looked up): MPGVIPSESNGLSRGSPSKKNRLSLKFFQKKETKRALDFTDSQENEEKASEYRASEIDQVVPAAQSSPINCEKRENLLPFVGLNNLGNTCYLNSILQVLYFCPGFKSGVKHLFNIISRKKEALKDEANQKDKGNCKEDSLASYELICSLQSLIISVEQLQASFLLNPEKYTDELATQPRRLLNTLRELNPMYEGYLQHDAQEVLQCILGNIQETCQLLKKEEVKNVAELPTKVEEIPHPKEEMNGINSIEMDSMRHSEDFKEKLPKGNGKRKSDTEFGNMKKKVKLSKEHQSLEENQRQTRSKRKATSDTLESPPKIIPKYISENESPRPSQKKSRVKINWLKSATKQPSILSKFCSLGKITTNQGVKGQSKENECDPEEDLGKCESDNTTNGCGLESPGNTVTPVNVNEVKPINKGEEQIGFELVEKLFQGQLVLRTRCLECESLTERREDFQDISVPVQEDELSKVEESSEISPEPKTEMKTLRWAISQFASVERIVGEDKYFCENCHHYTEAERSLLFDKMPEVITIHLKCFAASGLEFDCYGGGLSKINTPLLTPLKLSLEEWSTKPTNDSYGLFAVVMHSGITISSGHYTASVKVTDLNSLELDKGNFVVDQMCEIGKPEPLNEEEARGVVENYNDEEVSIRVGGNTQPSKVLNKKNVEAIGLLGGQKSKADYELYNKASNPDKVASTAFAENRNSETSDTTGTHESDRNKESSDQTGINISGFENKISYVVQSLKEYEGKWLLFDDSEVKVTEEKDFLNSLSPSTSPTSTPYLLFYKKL
Chain of Phosphoglycerate kinase, glycosomal (Trypanosoma brucei brucei) (P07378 whole entry, looked up): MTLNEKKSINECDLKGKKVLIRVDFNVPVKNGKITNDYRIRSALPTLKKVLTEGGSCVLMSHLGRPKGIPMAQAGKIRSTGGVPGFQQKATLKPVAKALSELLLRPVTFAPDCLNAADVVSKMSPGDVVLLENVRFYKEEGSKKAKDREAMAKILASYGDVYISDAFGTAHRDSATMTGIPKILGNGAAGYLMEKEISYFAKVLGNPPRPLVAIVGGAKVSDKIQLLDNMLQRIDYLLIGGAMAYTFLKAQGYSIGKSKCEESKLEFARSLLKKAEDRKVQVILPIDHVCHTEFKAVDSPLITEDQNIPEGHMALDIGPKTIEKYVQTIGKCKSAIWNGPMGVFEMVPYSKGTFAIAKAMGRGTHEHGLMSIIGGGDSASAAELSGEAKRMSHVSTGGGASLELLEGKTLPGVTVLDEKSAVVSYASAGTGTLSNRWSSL
Chain of Galactokinase (Homo sapiens) (P51570 whole entry, looked up): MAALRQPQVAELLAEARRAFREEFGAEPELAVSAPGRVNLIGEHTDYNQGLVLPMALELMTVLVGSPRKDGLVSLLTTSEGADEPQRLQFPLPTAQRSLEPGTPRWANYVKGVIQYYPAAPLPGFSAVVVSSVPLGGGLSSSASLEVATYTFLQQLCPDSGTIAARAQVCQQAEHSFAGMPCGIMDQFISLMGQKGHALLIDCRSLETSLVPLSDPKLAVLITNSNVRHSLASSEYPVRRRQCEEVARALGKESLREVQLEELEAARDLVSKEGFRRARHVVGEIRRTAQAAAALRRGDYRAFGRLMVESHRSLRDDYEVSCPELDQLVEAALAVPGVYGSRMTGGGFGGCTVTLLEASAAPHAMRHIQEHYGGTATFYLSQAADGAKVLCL
Chain of DNA dC->dU-editing enzyme APOBEC-3G (Homo sapiens) (Q9HC16 whole entry, looked up): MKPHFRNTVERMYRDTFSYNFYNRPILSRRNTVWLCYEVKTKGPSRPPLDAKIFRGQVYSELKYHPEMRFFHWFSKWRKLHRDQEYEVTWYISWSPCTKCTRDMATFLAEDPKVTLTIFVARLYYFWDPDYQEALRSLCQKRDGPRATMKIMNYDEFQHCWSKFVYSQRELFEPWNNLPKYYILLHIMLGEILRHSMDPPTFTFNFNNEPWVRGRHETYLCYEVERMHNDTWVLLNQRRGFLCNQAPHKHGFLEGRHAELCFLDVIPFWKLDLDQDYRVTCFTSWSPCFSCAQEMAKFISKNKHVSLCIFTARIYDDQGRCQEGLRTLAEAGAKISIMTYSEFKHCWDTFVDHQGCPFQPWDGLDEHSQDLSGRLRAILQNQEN

| Compound | activation [1] | outcome [2] | outcome [3] | Potency [4] | outcome [5] | Potency [6] | Potency [7] | viability change [7] | Potency [8] | Potency [9] | Potency [10] | Potency [11] | Potency [12] | outcome [13] |
| --- | --- | --- | --- | --- | --- | --- | --- | --- | --- | --- | --- | --- | --- | --- |
| CCCn1c(C)c(C(=O)c2ccc3ccccc3c2)c2ccccc21 | -5.69% (inactive) | inactive | inactive | inactive | inactive | inactive |  |  |  |  |  |  |  |  |
| c1ccc2cc(CC3=NCCN3)ccc2c1 |  | inactive | inactive | inactive | inactive | inactive | inactive | -5.88% | inactive | inactive | inactive | inactive |  |  |
| C[N+]1(C)C2CCC1CC(OC(=O)c1c[nH]c3ccccc13)C2 (stereo unspecified) | 0.188% (inactive) | inactive | inactive | inactive | inactive | inactive |  |  |  |  | inactive | inactive | inactive |  |
| CN(N=O)c1cc(O)ccc1O | -2.69% (inactive) | inactive | inactive | inactive | inactive | 28.2 µM (active) |  |  | inactive |  | inactive |  |  |  |
| CN1C2CCC1CC(OC(c1ccccc1)c1ccc(Cl)cc1)C2 (stereo unspecified) | 8.88% (inactive) |  | inactive |  |  |  |  |  | inactive |  | inactive |  |  |  |
| N=C(N)c1ccc(CS(=O)(=O)F)cc1 |  | inactive |  | inactive | inactive | inactive | inactive | -1.04% |  | inactive | inactive | inactive | inactive |  |
| O=[N+]([O-])c1cc(O)c(O)c([N+](=O)[O-])c1 | -0.438% (inactive) | inactive | inactive | inactive | inactive | inactive |  |  | inactive |  | inactive |  | inactive | inactive |
| CCCN(CCC)[C@H]1CCc2c(F)ccc(O)c2C1 | -3.06% (inactive) | inactive | inactive | inactive | inactive | inactive |  |  | inactive | inactive | inactive | inactive |  |  |
| C[C@]12Cc3cn4c(nc3C=C1CCC1C2CC[C@@]2(C)[C@H]1CC[C@@]2(O)C#N)nc1ccccc14 (stereo partly specified) | -4.5% (inactive) | inactive | inactive | inactive |  | inactive |  |  | 23.1 µM (active) |  | inactive | inactive | inactive |  |
| CC(C)(C)c1cc(C=C(C#N)C#N)cc(C(C)(C)C)c1O | 0.125% (inactive) | inactive | inactive | inactive | inactive | 0.631 µM (active) |  |  |  | inactive |  |  | inactive |  |
| CC(=O)OCC1=C(C(=O)O)N2C(=O)[C@@H](NC(=O)CCC[C@@H](N)C(=O)O)[C@H]2SC1 |  | inactive |  | inactive | inactive | inactive | inactive | 1.57% |  | inactive | inactive | inactive | inactive |  |
| C[N+]1(C)CCc2cc3c(cc2[C@H]1[C@@H]1OC(=O)c2c1ccc1c2OCO1)OCO3 |  | inactive |  | inactive | inactive | inactive | inactive | -0.563% |  | inactive | inactive | inactive | inactive |  |
| CC1OC1P(=O)(O)O (stereo unspecified) | -2.75% (inactive) |  | inactive |  | inactive |  |  |  | inactive |  | inactive |  |  |  |
| CC(=O)c1c(O)c(C)c(O)c(Cc2c(O)c3c(c(C(=O)/C=C/c4ccccc4)c2O)OC(C)(C)C=C3)c1O | 7.12% (inactive) | inactive | inactive |  | inactive |  |  |  |  | inactive | 79.4 µM (active) and 56.2 µM (active) |  | inactive | inactive |
| COc1ccc2c(c1)/C(=C/c1cnc[nH]1)C(=O)N2 | 0.562% (inactive) | inactive | inactive | inactive | inactive | 2.82 µM (active) |  |  |  |  | inactive |  | inactive |  |
| C[C@H](Cc1ccc2c(c1)OC(C(=O)O)(C(=O)O)O2)NC[C@H](O)c1cccc(Cl)c1 | 0.625% (inactive) | inactive | inactive | inactive | inactive | inactive |  |  | inactive | inactive | inactive | inactive |  |  |
| Cc1o[nH]c(=O)c1CC(N)C(=O)O (stereo unspecified) |  | inactive | inactive | inactive | inactive | inactive | inactive | 2.81% | inactive |  | inactive | inactive | inactive |  |
| CC(C)CC(NP(=O)(O)O[C@@H]1O[C@@H](C)[C@H](O)[C@@H](O)[C@H]1O)C(=O)NC(Cc1c[nH]c2ccccc12)C(=O)O (stereo partly specified) | 1.38% (inactive) |  | inactive |  | inactive |  |  |  | inactive |  |  |  |  |  |
